Source: PubChem
MARV entry inh = qHTS for inhibitors of binding or entry into cells for Marburg Virus. Marburg virus pseudotyped entry inhibition, cell reporter. Potency, µM (doses to about 37.8 µM), most hits filed as inhibitors. hit rate 1.8% among 300,000; calls by dose curve; tested in HEK293 cells
FMDV inh = High Throughput Screening for Foot and Mouth Disease Virus Antivirals | hit rate 1.2% among 410,000 | FMDV antiviral cell-based qHTS | Potency, µM (highest dose often 57.9 µM), hits mostly inhibitors | AID 1159524, 2015; calls by dose curve; tested in HEK293T cells; note: read-out not given here; nearly all actives have a fitted effect of over 45% in size
Sm TGR block = qHTS Assay for the Inhibitors of Schistosoma Mansoni Peroxiredoxins | Schistosoma mansoni thioredoxin glutathione reductase (TGR), Q962Y6 | purified TGR, DTNB reduction, TNB absorbance 405 nm | AID 485364, 2010 | Potency, µM (doses to about 114 µM), usual class: inhibitors | hit rate 3% among 360,000; active = well fitted inhibition curve with a large enough effect; inconclusive = small, poorly fitted or top-dose-only effect; inactive = no such curve, though single readings can be large or run the other way; note: nearly all actives have a fitted effect of over 60% in size
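TGR 20 nM + NADPH 100 uM (dispensed conc.), cpd preinc 15 min RT; start with NADPH (500 uM addition) then DTNB (15 mM addition). Kinetic TNB absorbance, 405 nm filter. Four-parameter Hill fit across titration.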
Vaccinia mCherry = qHTS for Stage-Specific Inhibitors of Vaccinia Orthopoxvirus: mCherry Reporter Primary qHTS. Vaccinia virus mCherry reporter infection, fluorescence. Potency, µM (top dose mostly 36.5 µM), most hits filed as inhibitors. hit rate 0.63% among 310,000. AID 720579, 2013; calls by dose curve; tested in A549 cells; note: nearly all actives have a fitted effect of over 35% in size
Lassa entry inh = qHTS for Inhibitors of binding or entry into cells for Lassa Virus; Lassa virus pseudotype entry inhibition, cell reporter; Potency, µM (top dose mostly 37.9 µM), hits mostly inhibitors; AID 540256, 2011; hit rate 1.2% among 300,000; calls by dose curve; tested in HEK293 cells; note: nearly all actives have a fitted effect of over 50% in size
VACV Venus inh = qHTS for Stage-Specific Inhibitors of Vaccinia Orthopoxvirus: Venus Reporter Primary qHTS; Vaccinia virus Venus reporter expression, fluorescence; Potency, µM (top dose mostly 36.5 µM), most hits filed as inhibitors; hit rate 0.46% among 330,000; calls by dose curve; tested in A549 cells; note: nearly all actives have a fitted effect of over 30% in size
Each line names hits and unclear results; the compound was inactive in the other large screens; ! = not confirmed by another sample. Only some compounds are listed: those with a hit (about 5.4% of all), similar ones and a draw of the others.

CC(C)CN(C(=O)c1ccc(N2CCCC2=O)cc1)c1c(N)n(Cc2ccccc2)c(=O)[nH]c1=O	Sm TGR block 39.8µM (no result: MARV entry inh, Vaccinia mCherry, Lassa entry inh, VACV Venus inh)
O=C1CC(c2ccc3c(c2)OCCO3)Oc2ccccc21 (stereo not drawn)	none (no result: MARV entry inh, Lassa entry inh)
Cc1ccc2c(=O)cc(C(=O)Nc3ccc(S(=O)(=O)Nc4ncccn4)cc3)oc2c1C	FMDV inh inconclusive
COc1ccc(NC(=O)c2cc3ccccc3cc2O)cc1	MARV entry inh 1.1µM
Cc1c(C(=O)NCc2ccc(Cl)c(Cl)c2)sc(=O)n1Cc1ccc(S(C)(=O)=O)cc1	FMDV inh 35.5µM (no result: MARV entry inh, Sm TGR block, Lassa entry inh)
COc1ccc(C=CC(=O)c2ccc(OC)c(OC)c2)cc1O	Vaccinia mCherry inconclusive, VACV Venus inh 10µM (no result: MARV entry inh, Sm TGR block, Lassa entry inh)
O=C(COC(=O)Cc1c[nH]c2ccccc12)Nc1ccccc1	none
CCOCCCNC(=O)C(c1ccc(Cl)cc1)N(Cc1cccs1)C(=O)c1ccc(NC(C)=O)cc1 (stereo not drawn)	MARV entry inh 10µM, Lassa entry inh inconclusive
CC(C)(C)n1nnnc1C(c1cccnc1)N1CCN(c2cccc(C(F)(F)F)c2)CC1 (stereo not drawn)	MARV entry inh inconclusive, FMDV inh inconclusive, Lassa entry inh inconclusive (no result: Vaccinia mCherry)
Cc1ccc(-c2[nH]c3ccccc3c2C(C[N+](=O)[O-])c2ccco2)cc1 (stereo not drawn)	MARV entry inh inconclusive, Sm TGR block 79µM, Lassa entry inh inconclusive, VACV Venus inh inconclusive (no result: Vaccinia mCherry)
O=C(Nc1cnn(Cc2ccc(F)cc2)c1)c1cc2nc(-c3ccco3)cc(C(F)(F)F)n2n1	none
Cc1csc(NC(=O)c2cc3c(s2)CCC3)n1	MARV entry inh 13µM, Lassa entry inh inconclusive (no result: Vaccinia mCherry)
Cc1ccc(S(=O)(=O)NCC(=O)N/N=C/c2ccccc2O)cc1	MARV entry inh inconclusive, Vaccinia mCherry inconclusive, Lassa entry inh 7.3µM, VACV Venus inh inconclusive
CCOC(=O)Cc1ccc(NC(=O)N(C(C)C)C2CCN(C(C)=O)CC2)cc1	none
CSc1ncc(Cl)c(C(=O)Nc2c(C(=O)c3ccc(C)cc3)oc3ccccc23)n1	none
COn1c(C)c(C)c2c3nonc3ccc21	MARV entry inh inconclusive, Sm TGR block 20µM
O=C1CC(c2ccc(OCCCCCOc3ccc(C4CC(=O)NC4=O)cc3)cc2)C(=O)N1 (stereo not drawn)	MARV entry inh inconclusive, FMDV inh 28.2µM, Lassa entry inh inconclusive
O=C(CN1C(=O)/C(=C/c2ccco2)SC1=S)NC1CCS(=O)(=O)C1 (stereo not drawn)	Sm TGR block 20µM (no result: MARV entry inh, Vaccinia mCherry, Lassa entry inh, VACV Venus inh)
CCCCNC(=O)c1cc2n(n1)[C@@H](C(F)(F)F)C[C@H](c1ccccc1)N2	none (no result: FMDV inh, Sm TGR block, Vaccinia mCherry, Lassa entry inh, VACV Venus inh)
COc1ccc(NC(=O)c2cc(OC)c(OC)c(OC)c2)cc1S(=O)(=O)N1CCCCC1	FMDV inh inconclusive, Lassa entry inh inconclusive
COC(=O)C1=C(C)N(Cc2ccccc2)C(=S)NC1c1cccc(C(F)(F)F)c1 (stereo not drawn)	none (no result: FMDV inh, Sm TGR block, Vaccinia mCherry, Lassa entry inh, VACV Venus inh)
Cc1ccc(C)c(N2CCN(S(=O)(=O)c3c(C(=O)N4CCC(C)CC4)c(C)n(C)c3C)CC2)c1	Lassa entry inh inconclusive (no result: MARV entry inh)
CC1=C[C@@H](C)OC2(C1)C(=O)N(Cc1ccc(Br)cc1)c1cccc(Br)c12 (stereo partly drawn)	Lassa entry inh inconclusive (no result: FMDV inh, Sm TGR block, Vaccinia mCherry, VACV Venus inh)
Cc1cc(C)c(S(=O)(=O)Nc2ccccc2C(=O)OCC(=O)NCc2ccccc2)c(C)c1	MARV entry inh inconclusive, Lassa entry inh 10µM
Cc1ccccc1Oc1nc2c(C)cccn2c(=O)c1/C=C(\C#N)C(=O)NC1CCS(=O)(=O)C1 (stereo not drawn)	MARV entry inh inconclusive, FMDV inh 20µM, Lassa entry inh 13µM
CCOC(=O)N/N=C1\C[C@@H](O)[C@@H](O)[C@@H]2[C@@H]3C(=O)N(c4ccc(F)cc4F)C(=O)[C@@H]3CC[C@@H]12	none (no result: FMDV inh, Sm TGR block, Vaccinia mCherry, Lassa entry inh, VACV Venus inh)
CC(=O)Nc1ccc(NC(=O)c2ccc(C)c(S(=O)(=O)Nc3cccc(C)c3)c2)cc1	MARV entry inh 6.3µM
Cc1ccc(/C=C2/NC(=O)N(Cc3ccc(Br)cc3)C2=O)o1	Sm TGR block 50µM, Lassa entry inh inconclusive
CC(=O)OC[C@H]1O[C@H](CC=NOC[C@@H](C)[C@H](OCc2ccccc2)C(C)C)C=C[C@@H]1OC(C)=O	none (no result: FMDV inh, Sm TGR block, Vaccinia mCherry, Lassa entry inh, VACV Venus inh)
CC(=O)[C@]1(O)CCC2C3CCC4=CC(=O)CC[C@@]4(C)C3CC[C@]21C (stereo partly drawn)	none (no result: MARV entry inh, Sm TGR block, Lassa entry inh)
CC1CN(C2CCN(S(=O)(=O)c3ccc(F)cc3)CC2)CC(C)O1 (stereo not drawn)	Sm TGR block 40µM (no result: Vaccinia mCherry, VACV Venus inh)
CCCCCn1c(=O)[nH]c2cc(C(=O)N3CCN(c4cccc(C)c4)C(C)C3)ccc2c1=O (stereo not drawn)	MARV entry inh inconclusive, FMDV inh 16µM, Lassa entry inh inconclusive
NC(=S)N/N=C/c1ccc2ccccc2c1	MARV entry inh inconclusive, Vaccinia mCherry 0.35µM, VACV Venus inh 1µM
CCOc1cccc(CN2CCC(n3cc(C(=O)N4CCCCC4)nn3)CC2)c1O	none (no result: MARV entry inh, Sm TGR block, Lassa entry inh)
O=C1[C@H]2[C@H]3[C@H](O)[C@H](O)C/C(=N/OC[C@@H](O)COCc4ccco4)[C@H]3CC[C@@H]2C(=O)N1C[C@@H]1CCCO1	none (no result: FMDV inh, Sm TGR block, Vaccinia mCherry, Lassa entry inh, VACV Venus inh)
COc1cc(OC)cc(-c2nc3ccccc3c(=O)n2OC(=O)c2ccc(C)c(C)c2)c1	MARV entry inh 11µM, FMDV inh inconclusive, Vaccinia mCherry inconclusive, Lassa entry inh inconclusive, VACV Venus inh inconclusive
COc1cccc(NC(=O)C2CCN(S(=O)(=O)c3ccc4c(c3)CC(C)N4C(C)=O)CC2)c1 (stereo not drawn)	none (no result: MARV entry inh, Vaccinia mCherry, Lassa entry inh, VACV Venus inh)
COc1ccc2[nH]c3c4c(ccc3c2c1)C(=O)C=CC4=O	FMDV inh 14µM, Sm TGR block 0.71µM (no result: MARV entry inh, Vaccinia mCherry, Lassa entry inh, VACV Venus inh)
O=C(Nc1cccc(O)c1)c1cc(-c2ccc3c(c2)OCO3)on1	MARV entry inh inconclusive, FMDV inh 11µM, Lassa entry inh inconclusive
O=C(NCCc1ccccc1)N1c2ccccc2Sc2ccccc21	MARV entry inh inconclusive, FMDV inh 28.2µM
Cc1cc(CN2CCC(N3CCC(C(=O)NC4CC4)CC3)CC2)cc(C)c1O	Sm TGR block 44.7µM
COc1ccc(CNC(=O)C2CCN(C(=O)c3cccc(Cl)c3)CC2)cc1	none
O=C(CSC1=Nc2ccccc2N=C(c2ccc(F)cc2)C1)NCc1ccc(Cl)cc1	none (no result: MARV entry inh)
O=C(CN1Cc2ccccc2OC(c2ccsc2)C1)N1CCC(c2nc3ccccc3[nH]2)CC1 (stereo not drawn)	none (no result: MARV entry inh, Sm TGR block, Lassa entry inh)
Cc1nc(-c2ccc(C(=O)Nc3cccc(Br)c3)cc2)cs1	none (no result: MARV entry inh, Vaccinia mCherry, Lassa entry inh, VACV Venus inh)
COc1cc(NC(=O)CCc2c(C)nn(-c3ccc(N4CCCCC4)nn3)c2C)cc(OC)c1OC	none (no result: MARV entry inh)
COc1cc(/C=N/NC(N)=S)cc(Br)c1OCc1ccccc1F	MARV entry inh inconclusive, FMDV inh inconclusive, Vaccinia mCherry inconclusive, Lassa entry inh inconclusive, VACV Venus inh 2.5µM
CSc1ccc(Cn2c(C)c(C(=O)NCc3ccc(Cl)c(Cl)c3)sc2=O)cc1	none (no result: MARV entry inh, Sm TGR block, Lassa entry inh)
Cc1onc(-c2ccccc2)c1C(=O)n1nnc2ccccc21	FMDV inh inconclusive, Sm TGR block 18µM
C=CCN(c1ccccc1Cl)S(=O)(=O)c1cccc(C(=O)NCCc2ccc(OC)cc2)c1	MARV entry inh inconclusive, Vaccinia mCherry inconclusive, Lassa entry inh 12µM, VACV Venus inh inconclusive
COc1ccc(CCNC(=O)CSc2cn(CCNC(=O)c3ccccc3F)c3ccccc23)cc1OC	MARV entry inh inconclusive, FMDV inh inconclusive
NC(=S)N/N=C/c1cccc(Br)c1	Vaccinia mCherry inconclusive, VACV Venus inh 0.89µM
Cc1cc(=O)n2[nH]c(-c3ccsc3-n3c(C)ccc3C)cc2n1	Sm TGR block 20µM (no result: MARV entry inh, Lassa entry inh)
O=C(c1ccc(COc2ccc3c(c2)CCC3)o1)N1CCN(c2ccccc2)CC1	Lassa entry inh inconclusive (no result: FMDV inh, Sm TGR block)
COc1ccc(Oc2ccc(/C=N/NC(=O)c3cccnc3)cc2[N+](=O)[O-])cc1	none (no result: Lassa entry inh)
